# Where “and” joins values, the source holds several entries; their conditions need not be identical. Equal entries are not always repeated. The panel holds about 83,000 compounds, 20% with a hit somewhere; the sample as a whole holds those more often.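 Step 1: grow cells in 96-well plates. Step 2: add test compound at a single concentration. Step 3: incubate 48 h. Step 4: record percent growth.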 Values without a mark were called inactive. Calls of active or inactive are those of the source. How the source made its calls: active means growth percent below 10; inactive means the rest.
# Assays:
# Experiment in all cases: NCI-60 one-dose screen, 48 h (100 = growth as untreated, 0 = no growth, -100 = all killed)
# BT-549 breast = conditions: 10 µM unless noted
# MDA-MB-435 melanoma = conditions: 10 µM unless noted
# SW-620 colon = conditions: 10 µM unless noted
# MCF7 breast = tested on: MCF7 breast
# HCT-116 colon = conditions: 10 µM unless noted
# HCC-2998 colon = conditions: 10 µM unless noted
# KM12 colon = conditions: 10 µM unless noted
Compound,growth (BT-549 breast),growth (MDA-MB-435 melanoma),growth (SW-620 colon),growth (MCF7 breast; 10 µM unless noted),growth (HCT-116 colon),growth (HCC-2998 colon),growth (MCF7 breast; 10 µM),growth (MCF7 breast; 100 µM),growth (KM12 colon)
COc1ccc(OC)c(/C=C/c2nc(=S)n(-c3ccc(Cl)cc3)[nH]2)c1,67.2%,-10.3% (active),50.4%,32%,29.6%,45.6%,,,
C/C(=C\CCc1ccsc1)CC/C=C(\C)CCCN1CCN(CCO)CC1,30.1%,41%,-11.4% (active),26.3%,26%,19.8%,,,
O=C(C=C=Nc1ccccc1)C(=O)N=C=Cc1ccccc1,-7.61% (active),50.7%,-26.3% (active),25.9%,-36.3% (active),74.1%,,,
O=C1Nc2ccc(F)cc2/C1=C/c1nc(-c2ccc(F)cc2)n2ccccc12,96.8%,85%,80.1%,85.6%,91.1%,108%,,,
CCCCn1c(Cc2ccc(Cl)cc2)nc2cc(OC)c(OC)cc2c1=O,38%,74.1%,95.6%,86.5%,52.5%,75.8%,,,
COc1cc(/C=C/c2nnc(-c3cc(-c4ccccc4)n[nH]3)o2)cc(OC)c1OC,112%,102%,115%,92%,119%,98.3%,,,
COc1c(O)cc2oc3cc(O)c(CC=C(C)C)c(O)c3c(=O)c2c1C/C=C(\C)CCC=C(C)C,99.3%,78.4%,41.5%,21.9%,-29.6% (active),-0.115% (active),,,
COc1cc(/C=C/C(=O)Nc2ccc3c(c2)/C(=C\c2cccn2C)C(=O)N3)cc(OC)c1OC,46.6%,59.9%,83.1%,1.79% (active),37.3%,,,,
c1ccc2c(c1)[nH]c1c2cc[n+]2cc3c(cc12)CCCC3,72.7%,11.5%,20.7%,,14.7%,24.6%,-13.9% (active),-78.5% (active) and -87.5% (active),26.4%
Cc1nn(-c2ccccc2)c(Cl)c1C(CC(=O)c1ccc(Cl)cc1)CC(=O)c1ccc(Cl)cc1,85.6%,90.9%,96.4%,92.7%,75.4%,99.1%,,,
[O-]/[N+](=C\C=C\c1ccccc1)c1ccccc1,109%,108%,104%,96.3%,102%,103%,,,
NC(=O)N/N=C/c1ccc(Br)o1,104%,113%,114%,95.4%,105%,96.5%,,,
Nc1ccc(S(=O)(=O)Nc2ncccn2)cc1,119%,108%,105%,101%,113%,104%,,,
C[N+]1(CCC[N+]2(C)C[C@@H]3[C@H](C2)[C@@H]2C=C[C@H]3C2)CCOCC1 (some centres not stated),103%,113%,106%,107%,105%,112%,,,
O=Nc1ccc(O)c(=O)cc1,32.5%,32%,-43% (active),20.9%,2.12% (active),97.8%,,,
O=C(Nc1nc(-c2ccccc2)cs1)c1cc(O)c(O)c(O)c1,46%,61%,39.7%,58.4%,25.9%,,,,
CSc1ncc2ncn(C3OC(CO)C(O)C3O)c2n1 (configuration not stated),118%,104%,96.5%,122%,102%,124%,,,
COc1ccc(Nc2ccnc(NCCCNc3ccnc4cc(Cl)ccc34)n2)cc1,-16.8% (active),-94.7% (active),-48.7% (active),-2.74% (active),-100% (active),-74.9% (active),,,
CCC(CC)NCCCCCNc1cc(OC)cc2cccnc12,88%,107%,95.4%,58.4%,90.5%,117%,,,

Compound,growth (BT-549 breast),growth (MDA-MB-435 melanoma),growth (SW-620 colon),growth (MCF7 breast; 10 µM unless noted),growth (HCT-116 colon),growth (HCC-2998 colon),growth (MCF7 breast; 10 µM),growth (MCF7 breast; 100 µM),growth (KM12 colon)
c1cnc2n[nH]c(Nc3ncnc4c3sc3ncccc34)c2c1,106%,101%,101%,91.3%,96.2%,108%,,,
Nc1ccccc1-c1ccc([N+](=O)[O-])cc1,-33.9% (active),52.4%,43.8%,40.1%,60.1%,29.8%,,,
NC(=O)SCC(=O)Nc1ccccc1-c1ccccc1,89.4%,109%,115%,94.8%,87.4%,95.5%,,,
Clc1ccccc1[C@@H]1C[C@@H]2Cc3cc(Br)c4ccccc4c3N1O2,50.1%,-32% (active),16.6%,12.7%,20.3%,56.4%,,,
Cc1ccc(C(O)C2=CC(=O)c3ccccc3C2=O)cc1 (configuration not stated),63.1%,102%,95%,87.1%,91.7%,101%,,,
O=C1/C(=C/c2ccc([N+](=O)[O-])o2)Oc2ccc(Cl)cc21,-53.4% (active),-72.8% (active),-78.7% (active),-24.6% (active),-26.6% (active),,,,
OC(Cc1cccnc1)c1ccccc1 (configuration not stated),107%,110%,100%,104%,107%,107%,,,
COc1cccc2c1O/C(=C\c1c([N+](=O)[O-])ncn1C)C2=O,98%,91.6%,105%,88.4%,83.3%,105%,,,
S=C(c1ccccc1)N1CCN(c2cccc(Cl)c2)CC1,105%,81.5%,98.5%,109%,106%,105%,,,
O=C1Cc2cc(CCN3CCN(CCOCCO)CC3)c(Cl)cc2N1Cc1ccc(-c2ccccc2-c2nn[nH]n2)cc1,87.3%,92.8%,95.9%,87.1%,87.8%,88.5%,,,
Nc1nc(SCc2ccccc2Cl)c(-c2ccccc2)c(SCc2ccccc2Cl)n1,113%,88.8%,77.3%,78%,82.2%,99%,,,
COc1ccc(-c2cc(Cc3cccs3)c(=O)n(Cn3cncn3)n2)cc1,109%,106%,110%,93.2%,101%,108%,,,
Cn1[nH]cc(/C=N/C(N)=O)c1=O,113%,119%,102%,99.6%,109%,103%,,,
CC12CCCCC1C(C(N)=O)C(=O)O2 (configuration not stated),113%,120%,104%,99.3%,112%,99.6%,,,
O=C1/C(=C/c2ccc([N+](=O)[O-])s2)Oc2ccc(Br)cc21,-46.2% (active),-69.5% (active),-63.5% (active),-25.2% (active),-71.5% (active),-79.9% (active),,,
O=C1C2C3C=CC(O3)C2C(=O)N1Nc1ccccc1 (configuration not stated),108%,96.9%,108%,98.9%,106%,102%,,,
N#Cc1cccc(/C=C(/C(=O)c2ccccc2)c2ccccc2)c1,26.7%,8.38% (active),7.39% (active),9.11% (active),25.6%,,,,
O=C(CCc1nnc(Cn2ccnc2)o1)c1nc2ccccc2[nH]1,114%,111%,109%,106%,106%,108%,,,
c1cncc(CNc2ccccc2-c2nnc(Nc3ccc4c(c3)OCO4)o2)c1,39.2%,-28% (active),30.6%,9.29% (active),8.54% (active),20.1%,,,3.86% (active)

# From PubChem BioAssay (NCI)
